Results taken from PubChem BioAssay AID1159580 (chemical genetic matrix, 2015).
Hit rate of the full screen: of about 5,500 compounds, about 2,000 (36%) were called active. Not shown: some 18% with an inconclusive outcome. No stated cut-off is given here; in the data, active means normalized growth mostly below about 0.91 (no sharp cut-off); inconclusive means no clear call, values can overlap the other calls; inactive means mostly above about 0.92. The list shows a part of the results.

Test: chemical genetic growth profiling, strain panel (AID 1159580);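 further: tested at 20 µM; growth read once vehicle control cultures reached saturation at 30 °C; 1 = growth at the plate median or of vehicle wells; lower values mean less growth of the strain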
Settings: growth OD
[1] = S. cerevisiae deletion strains, locus YAL013W, strain DEP1, hits give low values
[2] = S. cerevisiae deletion strains, locus YJR075W, strain HOC1, hits give low values
[3] = S. cerevisiae deletion strains, locus YMR307W, strain GAS1, hits give low values
[4] = S. cerevisiae deletion strains, locus YNL322C, strain KRE1, hits give low values
[5] = S. cerevisiae deletion strains, locus YPL055C, strain LGE1, hits give low values
[6] = S. cerevisiae deletion strains, locus YPL241C, strain CIN2, hits give low values

Measured: normalized growth

CC(C)Oc1cccnc1N(C)C1CCN(Cc2ccccc2)CC1
inactive: [1] 1.02 | S. cerevisiae deletion strains, locus YAL040C, strain CLN3, hits give low values 0.983 | S. cerevisiae deletion strains, locus YCL061C, strain MRC1 (second series), hits give low values 1 | S. cerevisiae deletion strains, locus YDR363W, strain ESC2, hits give low values 1 | S. cerevisiae deletion strains, locus YER002W, strain NOP16, hits give low values 0.967 | [2] 1.01 | [3] 1.03 | S. cerevisiae deletion strains, locus YNL128W, strain TEP1, hits give low values 1.01 | S. cerevisiae deletion strains, locus YNL175C, strain NOP13, hits give low values 0.991 | S. cerevisiae deletion strains, locus YNL197C, strain WHI3, hits give low values 0.991 | S. cerevisiae deletion strains, locus YNL224C, strain SQS1, hits give low values 1 | [4] 1.01 | S. cerevisiae deletion strains, locus YOR083W, strain WHI5 (second series), hits give low values 0.976 | [5] 1 | [6] 1.01

COc1ccccc1CC(=O)NC1CCN(Cc2ccccc2)CC1
inactive: [1] 1.01 | S. cerevisiae deletion strains, locus YBR229C, strain ROT2, hits give low values 1 | S. cerevisiae deletion strains, locus YDL101C, strain DUN1, hits give low values 1.01 | S. cerevisiae deletion strains, locus YDL134C, strain PPH21, hits give low values 1.02 | S. cerevisiae deletion strains, locus YDR150W, strain NUM1, hits give low values 0.993 | S. cerevisiae deletion strains, locus YEL061C, strain CIN8, hits give low values 1.02 | S. cerevisiae deletion strains, locus YGR078C, strain PAC10, hits give low values 1.01 | S. cerevisiae deletion strains, locus YGR229C, strain SMI1, hits give low values 1.02 | S. cerevisiae deletion strains, locus YHR030C, strain SLT2, hits give low values 0.943 | S. cerevisiae deletion strains, locus YHR087W, strain rtc3, hits give low values 0.998 | S. cerevisiae deletion strains, locus YJR043C, strain POL32, hits give low values 1.01 | [2] 1.02 | S. cerevisiae deletion strains, locus YKL190W, strain CNB1, hits give low values 1.01 | S. cerevisiae deletion strains, locus YLR039C, strain RIC1, hits give low values 0.947 | S. cerevisiae deletion strains, locus YLR058C, strain SHM2 (second series), hits give low values 1.01 | S. cerevisiae deletion strains, locus YLR085C, strain ARP6, hits give low values 1.04 | S. cerevisiae deletion strains, locus YLR262C, strain YPT6, hits give low values 0.826 | S. cerevisiae deletion strains, locus YML094W, strain GIM5, hits give low values 0.991 | S. cerevisiae deletion strains, locus YMR219W, strain ESC1, hits give low values 1.01 | S. cerevisiae deletion strains, locus YMR263W, strain SAP30, hits give low values 1.02 | [3] 1.11 | S. cerevisiae deletion strains, locus YNL153C, strain GIM3, hits give low values 1.01 | S. cerevisiae deletion strains, locus YNL298W, strain CLA4 (second series), hits give low values 1.04 | [4] 1 | S. cerevisiae deletion strains, locus YNR030W, strain Alg12, hits give low values 1.02 | S. cerevisiae deletion strains, locus YOL006C, strain TOP1, hits give low values 0.947 | [5] 1.01 | [6] 1.13 | S. cerevisiae deletion strains, locus YPR135W, strain CTF4, hits give low values 1.07 | S. cerevisiae strains, strain wild type, hits give low values 1.02
